Shown is part of a subset that was picked to be rich in hits.
Sa growth inh – inhibitors of Staphylococcus aureus growth at 42 °C; S. aureus RN4220 growth, OD600, 20 h; active compounds read low; AID 720641; 170,000 tested, 0.53% active; relative growth, % (no concentration beside the values);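 active means relative growth at most 50% at the other temperature and 20+ points below 30 °C, or under 10% at both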
S aureus helic – blocks Staphylococcus aureus DNA helicase; purified S. aureus helicase, fluorescence unwinding assay; inhibition, % (no concentration beside the values); 120,000 tested, 0.05% active; AID 485395; in the data active means inhibition above about 25%, passing the limit was not always enough;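 further: 0% = mean of negative control wells and 100% = mean of positive control wells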
HCMV UL50-53 inh – disrupts HCMV UL50-UL53 complex binding; AID 1918969; inhibition, % (no concentration beside the values); 190,000 tested, 0.15% active; HTRF UL50-UL53 interaction, normalized percent inhibition; in the data active means inhibition above about 27%, passing the limit was not always enough
Numbers without * were called inactive; x = no result shown; ! = repeats disagree.

SMILES | Sa growth inh | S aureus helic | HCMV UL50-53 inh
CCC1(C)NC(=O)N(NC(=O)c2ccc(CSc3ncn[nH]3)cc2)C1=O (stereo unspecified) | 75 | -5 | -26
O=C(Oc1cccc2cccnc12)c1ccccc1F | 0.8* | 9 | -13
O=C(CSCc1cnn(-c2ccccc2)c1-n1cccc1)N1CCC(N2CCCCC2)CC1 | 102 | 0 | x
CCCCS(=O)c1sc2nc(-c3cccs3)cc(-c3ccccc3)c2c1N (stereo unspecified) | 12* | 8 | x
CC1CN(c2ccccc2OC(=O)Nc2ccc(OC(F)(F)F)cc2)CC(C)O1 (stereo unspecified) | 3.0* | x | -24
CC1CCN(Cc2c(O)ccc3occ(C(=O)c4ccccc4)c23)CC1 | 104 | 5 | x
CN(C)S(=O)(=O)c1ccc(-c2nc(C#N)c(N3CCOCC3)o2)cc1 | x | x | 26
c1ccc(Nc2nc3ccccc3[nH]2)nc1 | 0.9* | 6 | -14
N#CCn1c(COC(=O)C2CC(=O)N(CCc3ccccc3)C2)nc2ccccc2c1=O (stereo unspecified) | 69 | 5 | -32
COc1ccc(Br)cc1S(=O)(=O)n1ccnc1 | x | -8 | 5
O=c1[nH]c(NCCO)c(I)c(=O)[nH]1 | 102 | 18 | 67*
Oc1ccccc1CNc1ccc2c(c1)ncn2C1CCCCC1 | 109 | 6 | -10
c1ccc(-n2nnnc2Oc2cccc3cccnc23)cc1 | -0.3* | 6 | x
CCCCS(=O)(=O)c1oc(-c2cccs2)nc1S(=O)(=O)c1ccc(F)cc1 | 103 | x | -23
Cc1nn(CC(=O)c2ccc(Br)cc2)c(N)[n+]1C | x | -14 | -8
Oc1ccc2ccccc2c1/C=N/c1nccs1 | 111 | -51 | 108*
N#Cc1ccc(NC(=O)COC(=O)CCc2nc3ccccc3[nH]c2=O)cc1 | 91 | 14 | -28
COCCNC(=S)N1CCC(NC(=O)Nc2ccc(F)cc2)CC1 | 98 | 1 | 0
CCOC(=O)c1sc(SC#N)c(C(=O)OCC)c1C | 70 | -19 | -7
CCCn1cnc2cc(NCc3ccc(Cl)cc3Cl)ccc21 | 0.5* | 3 | x
Cc1ccc(NC(=S)Nc2ccc(N3CCOCC3)cc2)cc1C | 88 | 8 | -9
CCN1CCN(C(=O)C2=COCCO2)CC1 | 93 | -4 | -20
Cn1c(-c2ccccc2)cc(C=Nc2ccccc2)c1O | 4.0* | 1 | x
CCOC(=O)c1c(-c2c(Cl)cccc2Cl)noc1N | 104 | x | -2
CC1(C)S[C@@H]2[C@H](NC(=O)[C@H](NC(=O)N3CCNC3=O)c3ccccc3)C(=O)N2C1C(=O)O (stereo partly specified) | -1.3* | x | -42
SMILES | Sa growth inh | S aureus helic | HCMV UL50-53 inh
CCOC(=O)c1oc2ccccc2c1CO | -0.7* | 10 | x
Cc1ccc(C(=O)NNc2nnc(C)c(=O)[nH]2)cc1 | 101 | 5 | -12
COc1cc2nc(Nc3ccc(C)c(C)c3)nc(N)c2cc1OC | 95 | x | 13
O=C(O)c1cn(-c2ccc(F)cc2)c2cc(N3CCNCC3)c(F)cc2c1=O | -0.9* | x | -35
C=C1c2cccc(O)c2C(O)=C2C(=O)[C@]3(O)C(O)=C(C(N)=O)C(=O)[C@@H](N(C)C)[C@@H]3[C@@H](O)[C@H]12 | 0.1* | x | 36
CN1C(=O)C2C=CC=CC2NC1=S (stereo unspecified) | 100 | -22 | 28
O=c1[nH]nc(SCc2ccc(Cl)cc2Cl)c(=O)[nH]1 | 90 | -10 | -9
CC1(C)S[C@@H]2[C@H](NC(=O)[C@H](NC(=O)N3CCNC3=O)c3ccccc3)C(=O)N2[C@H]1C(=O)O | x | x | -19
COc1cc2c(cc1NC(=O)C(C)Sc1nc3ccccc3c(=O)[nH]1)oc1ccccc12 (stereo unspecified) | 96 | 19 | 11
CN(c1ccccc1)S(=O)(=O)c1ccc(C(=O)Nc2nnc(C(F)(F)F)o2)cc1 | 3.2* | 11 | 2
O=C(Nc1ccc(F)cc1)Oc1ccccc1N1CCOCC1 | 95 | -6 | -17
Cc1ccc2c(c1)sc1nc(C)c(S(=O)(=O)Nc3cc(F)ccc3C)c(=O)n12 | x | x | -18
Cn1cc(S(=O)(=O)c2ccccc2)c(=O)c2cc(F)c(N3CCN(c4ccc(F)cc4)CC3)cc21 | 101 | x | -6
COc1ccc(CCNC(=O)CN(c2ccc(OC)c(OC)c2)S(=O)(=O)c2ccc(C)cc2)cc1OC | x | x | 10
O=C(Nn1c(-c2cccs2)nc2ccccc2c1=O)c1cc([N+](=O)[O-])cc([N+](=O)[O-])c1Cl | x | x | -102
C=C(C)C1Cc2cc(/C=C/C(=O)O)c(O)cc2O1 (stereo unspecified) | 0.5* | 9 | -24
CC(=O)Nc1ccc(F)cc1NC=C(C#N)C#N | 85 | -9 | -2
Cc1ccc(N)c(C(O)(C(F)(F)F)C(F)(F)F)c1 | x | 16 | -14
O=C1NC(=O)C(=Cc2cc(Br)ccc2OCc2ccccc2)C(=O)N1 | x | x | 89*
Cc1ccc(C)c(/C=C/c2onc(C)c2S(=O)(=O)N2CCCC(C(=O)N(C)C3CCCCC3)C2)c1 (stereo unspecified) | x | x | -21
CC1COc2c(N3CCN(C)CC3)c(F)cc3c(=O)c(C(=O)N4CCN(c5ncccn5)CC4)cn1c23 (stereo unspecified) | 71 | -7 | -17
CCOC(=O)c1c(C)n(-c2ccccc2)c2c1cc(OC(=O)c1ccc(C)c(C)c1)c1ccccc12 | x | x | -16
CCOC(=O)N1CCN(C(=O)c2ccc3c(c2)NC(=O)C(CSCc2ccccc2F)N3)CC1 (stereo unspecified) | 94 | -23 | -32

Source: PubChem
